Assay [1] has as its target Lysosomal acid glucosylceramidase (Homo sapiens) (UniProt P04062). Description: Glucocerebrosidase-p2 (AID 348; in the data active = potency below about 10 µM; note: potency is the fitted concentration of half-maximal effect). To be noted: purified GBA, blue fluorogenic substrate, 40 min. The procedure, abridged:
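Normal human glucocerebrosidase (0.2 nM) with blue fluorogenic substrate (80 uM final) in citrate/phosphate pH 5.9 with 10mM sodium taurocholate, 0.01% tween-20; 40 min RT, NaOH/glycine stop; fluorescence Ex 365/Em 440; AC50 from a titration from 0.6 nM upwards.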

Assay [2] can be described thus: AP1 Signaling Pathway (AID 357; active = well fitted curve in either direction with a large enough effect, not every such curve was filed as active; note: % is set by controls: 0 for no effect and ±100 for the full control effect). As to conditions: ME-180 AP-1-bla reporter, EGF-induced, beta-lactamase ratio, 5 h; at 7.69 µM (top of the series) unless noted. The method, boiled down: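 ME-180 cells with beta-lactamase reporter under AP-1 response element, stimulated with EC50 EGF; compounds tested in titration series, 5 h at 37 °C. CCF4 substrate added 2.5 h at room temperature; 460/530 nm emission ratio gave %activity and AC50.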

Assay [3] addresses Cytochrome P450 1A2 (Homo sapiens) (UniProt P05177). Description: p450-cyp1a2 (AID 410; calls by dose curve; note: potency is the fitted concentration of half-maximal effect). To be noted: recombinant CYP1A2, luciferin-ME demethylation, luminescence; series mostly up to 57 µM. The procedure, abridged: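 Read-out is luminescence from luciferin produced by CYP1A2 demethylation of Luciferin-ME (100uM, at Km). Detection reagent stopped the 60 min NADPH-dependent reaction; signals were normalized to 57 uM furafylline.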

Assay [4] is described as follows: NFAT Signaling Pathway (AID 444; active = well fitted curve in either direction with a large enough effect, not every such curve was filed as active;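 note: carbachol stimulus at about its EC50 of 1 µM final; % is set by controls: 0 for no effect and ±100 for the full control effect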). As to conditions: Jurkat NFAT-bla M1, carbachol, beta-lactamase ratio, 5 h; at 7.69 µM (top of the series) unless noted. The method, boiled down: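 Jurkat cells carrying an NFAT-driven β-lactamase reporter and co-transfected muscarinic M1 receptor were treated with compound plus carbachol (1 uM final, an EC50 level) for 5 h at 37 °C. CCF4 loading followed for 1 h at RT; 460/530 nm ratio gave %activity.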

The nature of assay [5]: Stat Signaling Pathway (AID 446; active = well fitted curve in either direction with a large enough effect, not every such curve was filed as active;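 note: ME-180 cervical cancer cells given 40 pM IL-6 alongside compound; SIE-controlled beta-lactamase reporter measured as 460/530 nm FRET emission ratio; % is set by controls: 0 for no effect and ±100 for the full control effect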). As to conditions: ME-180 (cervical carcinoma) SIE beta-lactamase reporter, IL-6 stimulated, 5 h; at 7.69 µM (top of the series) unless noted. The procedure, abridged:
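Compound effects on IL-6-induced STAT reporter activity were measured in ME-180 cells. After overnight culture, cells were co-treated with 40 pM IL-6 for 5 hrs before beta-lactamase substrate loading at room temperature.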

The target in assay [6] is Glucocorticoid receptor (Homo sapiens) (UniProt P04150). Description: GR-GFP Redistribution (AID 450;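 active = compounds whose dose series gives a full or clear partial fitted curve of increased nuclear translocation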; note: potency is the fitted concentration of half-maximal effect). As to conditions: U2OS GR-GFP nuclear translocation, laser cytometry, 2 h.
Assay [7] shares this target. Description: GR-EFC Redistribution (AID 451; calls by dose curve; note: potency is the fitted concentration of half-maximal effect). To be noted: CHO-K1 GR-EFC translocation, beta-gal luminescence, 2 h. The procedure, abridged: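 CHO-K1 cells stably expressing nuclear-localized β-gal enzyme acceptor and GR fused C-terminally to the enzyme donor fragment; ligand-driven nuclear translocation restores β-gal by complementation. Compounds titrated up to 46 uM final, 2 h at 37 °C; luminescence read.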

Assay [8] addresses Mitogen-activated protein kinase 10 (Mus musculus) (UniProt Q61831). Description: JNK3 AlphaScreen Assay (AID 530; active = well fitted curve in either direction with a large enough effect, not every such curve was filed as active;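 note: kinase came from lysate of stimulated human HepG2 cells; % is set by controls: 0 for no effect and ±100 for the full control effect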). As to conditions: JNK3 lysate, c-Jun phosphorylation; series mostly up to 57.1 µM. The method, boiled down: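 Biotinylated GST-cJun(1-79) served as substrate for JNK3 in HepG2 lysates stimulated with IL-1beta and TNF-alpha. ATP was 10 uM final, pH 7.6. Ser73 phosphorylation was quantified by AlphaScreen (680 nm excitation).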
In general terms: Bead proximity is the source of the signal in Alpha formats.

Assay [9] addresses 3',5'-cyclic-AMP phosphodiesterase 4B (Homo sapiens) (UniProt Q07343). Description: qHTS Assay for Inhibitors of PDE-IV (AID 607; active = well fitted activation curve with a large enough effect in the main read-out, with a control signal flat, not every such curve was filed as active; note: % of control where 0% means no effect). To be noted: HEK293 ACTOne CNG channel cells, membrane potential fluorescence; series mostly up to 22.9 µM. The method, boiled down: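 ACTOne HEK293 cells carry a modified cAMP-gated CNG channel and express endogenous PDE4; plated 1000 cells/well, compounds up to 22.9 uM final. Membrane-potential dye fluorescence (ex 535/em 590) was read; parental cells received 10 uM forskolin + 100 uM RO 20-1724.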
In general terms: Quantitative high-throughput screening tests each substance at several concentrations.

For assay [10], the target named is Cytochrome P450 3A4 (Homo sapiens) (UniProt P08684). Description: qHTS Assay for Inhibitors and Substrates of Cytochrome P450 3A4 (AID 884). Note: potency is the fitted concentration of half-maximal effect; nearly all actives have a fitted effect of over 50% in size. To be noted: recombinant CYP3A4, Luciferin-PPXE luminescence; series mostly up to 57.1 µM. The method, boiled down:
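Luminescent readout of luciferin produced by CYP3A4 (20 nM) dealkylation of Luciferin-PPXE, 25 uM (its KM). NADPH-driven reaction ran 60 min at RT after 10 min compound preincubation; data scaled to 57 uM ketoconazole as 100% inhibition.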

The target is the same in assay [11]. Description: qHTS Assay for Activators of Cytochrome P450 3A4 (AID 885). Note: nearly all actives have a fitted effect of over 65% in size. To be noted: recombinant CYP3A4, Luciferin-PPXE luminescence, 60 min; series mostly up to 57.1 µM. The procedure, abridged:
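CYP3A4 activity: Luciferin-PPXE O-dealkylation, 25uM substrate, 200mM KPO4, RT throughout. Read-out is luciferase luminescence; higher values reflect activation.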

A short description of assay [12]: Confirmation and Secondary Assay for Modulators of Hemoglobin Beta Chain Splicing at IVS2 654 locus (AID 910).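 Note: per-well total GFP intensity by laser scanning cytometry after 2-day treatment; % of control where 0% means no effect.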 To be noted: HeLa EGFP-654 splicing reporter, GFP fluorescence, 48 h; series mostly up to 38.3 µM. The method, boiled down: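 HeLa cells stably carrying EGFP interrupted by mutant beta-globin IVS2-654 intron (CMV-driven) were treated with compound for 2 days at 37C; corrected splicing was scored as total peak GFP intensity per well (488 nm excitation, 500-520 nm emission).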

A short description of assay [13]: Confirmation and Secondary Assay for Modulators of Hemoglobin Beta Chain Splicing at IVS2 705 locus (AID 930).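 Note: HeLa cells stably expressing the EGFP-705 splicing reporter; % of control where 0% means no effect.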 To be noted: HeLa EGFP-705 splicing reporter, GFP fluorescence, 48 h; series mostly up to 38.3 µM. The method, boiled down: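 Assay measures total GFP intensity per well in HeLa EGFP-705 cells after 2 days with compound; mis-splicing normally truncates EGFP, so fluorescence indicates corrected splicing.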

A short description of assay [14]: qHTS Assay for Lipid Storage Modulators (AID 1519; calls by dose curve). As to conditions: Drosophila S3 cells, BODIPY lipid droplet/cell ratio, laser cytometry, cells loaded with oleic acid; for activity change, negative = inhibition: at 57.5 µM (top of the series). The method, boiled down: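 Cells seeded at 5,000 per well were treated with compounds over a concentration series and loaded with oleic acid (400 uM, as added). Lipid droplet fluorescence (488 nm excitation, 500-530 nm channel) was read by laser-scanning cytometry and normalized to 20 uM Triacsin C.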

The target in assay [15] is Ubiquitin carboxyl-terminal hydrolase 1 (Homo sapiens) (UniProt O94782). Description: Inhibitors of USP1/UAF1: Pilot qHTS (AID 504865). Note: nearly all actives have a fitted effect of over 35% in size. Note: potency is the fitted concentration of half-maximal effect. To be noted: purified USP1/UAF1, Ub-rhodamine cleavage fluorescence; series mostly up to 54.9 µM. The procedure, abridged: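 Enzyme-free wells gave the negative control, while test wells held 1nM USP1/UAF1 preincubated with compound for 15 min at room temperature. Ub-Rho at 150nM final started the reaction, and fluorescence at 480/540 nm was recorded kinetically.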

Assay [16] in a line: Primary qHTS for small molecule stabilizers of the endoplasmic reticulum resident proteome: Secreted ER Calcium Modulated Protein (SERCaMP) assay (AID 1508630). Note: % is set by controls: 0 for no effect and ±100 for the full control effect. As to conditions: SH-SY5Y GLuc-SERCaMP (Gaussia luciferase released on ER calcium loss) secretion, thapsigargin, luminescence; series mostly up to 38.4 µM. The procedure, abridged: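 The SH-SY5Y reporter protocol was run at 3 concentrations up to 38.3 uM (primary) or 11 concentrations (follow-up): 16 h compound, 100 nM thapsigargin for 4 h, then extracellular luciferase luminescence.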

The target in assay [17] is Cytochrome P450 2C19 (Homo sapiens) (UniProt P33261). Description: qHTS Assay for Inhibitors and Substrates of Cytochrome P450 2C19 (AID 899). Note: potency is the fitted concentration of half-maximal effect; nearly all actives have a fitted effect of over 60% in size. To be noted: recombinant CYP2C19, luciferin-H EGE luminescence; series mostly up to 57.1 µM. The method, boiled down:
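NADPH-dependent conversion of Luciferin-H EGE (10uM, at KM) by 5nM enzyme in 50mM KPO4, 60 min at 37C following 10 min compound preincubation. Stopped with luciferin detection buffer; luminescence read after 20 min.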

Setting [18] is: measured here: cell count channel max response.
Where [19] appears, read: measured here: lipid channel max response.

Inconclusive results are not listed. Calls of active or inactive are those of the source. Unless noted, calls come from the whole dose curve; as a rule, active = well fitted curve in the direction sought with a large enough effect; inconclusive = small, poorly fitted or top-dose-only effect, or another doubt; inactive = no such curve, though single readings can be large; an effect the other way counts as inactive or inconclusive.

Sequence of 3',5'-cyclic-AMP phosphodiesterase 4B (Homo sapiens) (Q07343 whole entry, looked up): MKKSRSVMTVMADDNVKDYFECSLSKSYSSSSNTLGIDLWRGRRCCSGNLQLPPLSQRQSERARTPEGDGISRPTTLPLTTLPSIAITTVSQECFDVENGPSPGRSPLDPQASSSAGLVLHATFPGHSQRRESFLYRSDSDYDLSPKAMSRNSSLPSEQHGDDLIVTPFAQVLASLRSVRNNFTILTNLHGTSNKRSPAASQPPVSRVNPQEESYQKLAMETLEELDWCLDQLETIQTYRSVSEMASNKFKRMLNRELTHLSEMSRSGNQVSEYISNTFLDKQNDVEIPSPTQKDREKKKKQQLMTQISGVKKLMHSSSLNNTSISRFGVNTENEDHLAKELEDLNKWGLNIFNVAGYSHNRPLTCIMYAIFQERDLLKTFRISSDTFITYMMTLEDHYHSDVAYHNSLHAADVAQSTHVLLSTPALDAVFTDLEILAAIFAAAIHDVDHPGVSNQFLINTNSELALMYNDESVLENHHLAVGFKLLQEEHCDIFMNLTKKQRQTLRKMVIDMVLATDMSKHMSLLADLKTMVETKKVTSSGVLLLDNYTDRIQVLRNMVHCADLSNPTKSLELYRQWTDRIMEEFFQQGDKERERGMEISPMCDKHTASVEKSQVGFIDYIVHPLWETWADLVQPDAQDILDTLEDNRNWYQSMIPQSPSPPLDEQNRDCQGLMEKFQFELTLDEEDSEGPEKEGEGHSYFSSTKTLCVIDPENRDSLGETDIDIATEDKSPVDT
Sequence of Lysosomal acid glucosylceramidase (Homo sapiens) (P04062 whole entry, looked up): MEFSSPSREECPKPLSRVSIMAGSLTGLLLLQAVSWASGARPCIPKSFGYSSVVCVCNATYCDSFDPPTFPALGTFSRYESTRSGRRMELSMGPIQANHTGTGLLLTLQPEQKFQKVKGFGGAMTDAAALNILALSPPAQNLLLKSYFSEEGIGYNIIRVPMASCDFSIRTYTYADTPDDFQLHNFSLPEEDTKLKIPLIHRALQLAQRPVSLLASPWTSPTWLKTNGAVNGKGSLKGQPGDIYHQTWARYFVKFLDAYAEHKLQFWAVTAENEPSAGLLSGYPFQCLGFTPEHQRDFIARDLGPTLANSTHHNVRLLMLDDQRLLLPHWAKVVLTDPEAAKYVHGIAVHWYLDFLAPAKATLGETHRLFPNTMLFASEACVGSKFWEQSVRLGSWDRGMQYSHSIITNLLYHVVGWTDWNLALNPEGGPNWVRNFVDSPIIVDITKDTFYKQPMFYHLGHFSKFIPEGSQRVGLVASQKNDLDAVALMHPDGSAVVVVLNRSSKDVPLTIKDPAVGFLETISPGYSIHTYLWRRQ
Sequence of Cytochrome P450 3A4 (Homo sapiens) (P08684 whole entry, looked up): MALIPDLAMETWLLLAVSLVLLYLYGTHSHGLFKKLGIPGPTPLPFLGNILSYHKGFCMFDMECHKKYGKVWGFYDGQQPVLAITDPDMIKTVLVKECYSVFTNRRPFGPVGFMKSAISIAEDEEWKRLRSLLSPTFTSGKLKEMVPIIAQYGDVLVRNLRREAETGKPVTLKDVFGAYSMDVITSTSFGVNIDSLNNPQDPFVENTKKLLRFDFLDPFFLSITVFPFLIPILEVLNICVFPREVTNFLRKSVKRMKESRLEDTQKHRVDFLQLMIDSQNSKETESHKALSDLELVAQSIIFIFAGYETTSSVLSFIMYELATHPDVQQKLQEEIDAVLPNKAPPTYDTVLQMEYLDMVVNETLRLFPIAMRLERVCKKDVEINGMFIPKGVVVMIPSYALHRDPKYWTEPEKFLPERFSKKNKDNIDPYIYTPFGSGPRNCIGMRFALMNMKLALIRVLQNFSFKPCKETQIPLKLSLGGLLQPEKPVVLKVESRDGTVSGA
Sequence of Glucocorticoid receptor (Homo sapiens) (P04150 whole entry, looked up, the tested form may be a part): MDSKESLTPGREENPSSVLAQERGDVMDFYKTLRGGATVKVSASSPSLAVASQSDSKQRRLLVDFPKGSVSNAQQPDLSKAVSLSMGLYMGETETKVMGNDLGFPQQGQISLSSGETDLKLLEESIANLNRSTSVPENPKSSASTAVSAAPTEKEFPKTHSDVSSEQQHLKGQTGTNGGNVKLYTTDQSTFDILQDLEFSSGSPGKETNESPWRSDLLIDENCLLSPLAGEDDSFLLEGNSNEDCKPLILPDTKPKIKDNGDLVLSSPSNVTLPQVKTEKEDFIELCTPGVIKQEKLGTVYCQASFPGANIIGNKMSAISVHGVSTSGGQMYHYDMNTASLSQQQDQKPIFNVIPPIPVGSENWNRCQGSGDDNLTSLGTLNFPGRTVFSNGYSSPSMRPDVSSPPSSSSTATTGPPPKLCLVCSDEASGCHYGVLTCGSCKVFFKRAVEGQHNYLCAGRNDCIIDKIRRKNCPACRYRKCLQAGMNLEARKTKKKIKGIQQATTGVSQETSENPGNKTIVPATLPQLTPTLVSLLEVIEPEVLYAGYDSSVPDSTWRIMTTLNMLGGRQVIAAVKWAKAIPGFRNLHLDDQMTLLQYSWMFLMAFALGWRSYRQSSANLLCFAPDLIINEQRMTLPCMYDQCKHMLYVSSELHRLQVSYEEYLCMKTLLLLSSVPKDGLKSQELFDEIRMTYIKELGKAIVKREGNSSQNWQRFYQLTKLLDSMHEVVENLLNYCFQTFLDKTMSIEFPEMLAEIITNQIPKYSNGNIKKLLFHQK
Sequence of Cytochrome P450 1A2 (Homo sapiens) (P05177 whole entry, looked up): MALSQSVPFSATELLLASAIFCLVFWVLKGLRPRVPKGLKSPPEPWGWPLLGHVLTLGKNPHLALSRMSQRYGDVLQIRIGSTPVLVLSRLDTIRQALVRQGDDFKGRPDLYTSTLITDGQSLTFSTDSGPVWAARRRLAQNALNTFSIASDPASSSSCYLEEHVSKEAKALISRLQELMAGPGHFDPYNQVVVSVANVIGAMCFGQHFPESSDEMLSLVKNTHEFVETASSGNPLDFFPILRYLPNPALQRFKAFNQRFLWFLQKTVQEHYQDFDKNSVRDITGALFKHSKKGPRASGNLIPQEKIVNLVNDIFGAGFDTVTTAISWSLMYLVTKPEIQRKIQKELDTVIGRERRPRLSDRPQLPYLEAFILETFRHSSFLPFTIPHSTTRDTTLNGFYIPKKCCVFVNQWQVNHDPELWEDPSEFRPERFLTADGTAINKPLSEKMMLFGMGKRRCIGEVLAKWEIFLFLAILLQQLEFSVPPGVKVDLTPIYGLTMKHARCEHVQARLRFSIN
Sequence of Ubiquitin carboxyl-terminal hydrolase 1 (Homo sapiens) (O94782 whole entry, looked up): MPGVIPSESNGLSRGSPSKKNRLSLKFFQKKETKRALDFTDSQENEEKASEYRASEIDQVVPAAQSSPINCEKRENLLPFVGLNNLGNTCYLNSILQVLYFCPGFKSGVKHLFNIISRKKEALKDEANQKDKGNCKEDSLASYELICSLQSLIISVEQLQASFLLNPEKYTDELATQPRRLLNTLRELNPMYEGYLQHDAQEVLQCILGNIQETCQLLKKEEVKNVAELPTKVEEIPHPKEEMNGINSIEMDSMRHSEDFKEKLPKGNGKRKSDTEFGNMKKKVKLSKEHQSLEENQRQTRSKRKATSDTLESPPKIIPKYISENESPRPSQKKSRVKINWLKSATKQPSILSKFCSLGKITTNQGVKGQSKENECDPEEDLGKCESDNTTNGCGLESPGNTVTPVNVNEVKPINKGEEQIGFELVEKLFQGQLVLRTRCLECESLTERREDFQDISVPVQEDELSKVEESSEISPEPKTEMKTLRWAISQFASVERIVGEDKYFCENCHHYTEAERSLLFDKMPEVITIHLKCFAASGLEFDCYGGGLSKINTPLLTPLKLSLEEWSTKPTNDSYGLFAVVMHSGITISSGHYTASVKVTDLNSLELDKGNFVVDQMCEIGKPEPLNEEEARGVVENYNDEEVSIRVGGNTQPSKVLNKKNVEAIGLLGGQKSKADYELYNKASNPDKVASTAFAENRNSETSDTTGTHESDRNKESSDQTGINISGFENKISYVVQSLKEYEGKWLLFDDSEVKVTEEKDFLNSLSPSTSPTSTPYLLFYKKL
Sequence of Cytochrome P450 2C19 (Homo sapiens) (P33261 whole entry, looked up): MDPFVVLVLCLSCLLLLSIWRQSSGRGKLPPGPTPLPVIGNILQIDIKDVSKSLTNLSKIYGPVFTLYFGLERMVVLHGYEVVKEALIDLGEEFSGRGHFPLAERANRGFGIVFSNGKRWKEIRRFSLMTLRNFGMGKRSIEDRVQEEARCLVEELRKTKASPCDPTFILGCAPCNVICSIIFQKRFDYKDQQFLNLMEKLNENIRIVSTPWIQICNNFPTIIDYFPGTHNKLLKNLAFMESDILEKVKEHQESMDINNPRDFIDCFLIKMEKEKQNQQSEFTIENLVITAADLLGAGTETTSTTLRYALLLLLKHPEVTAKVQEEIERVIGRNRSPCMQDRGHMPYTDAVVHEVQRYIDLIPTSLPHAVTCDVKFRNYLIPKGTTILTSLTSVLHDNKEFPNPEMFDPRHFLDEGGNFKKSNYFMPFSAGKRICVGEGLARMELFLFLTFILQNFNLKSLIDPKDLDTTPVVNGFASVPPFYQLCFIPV

As for `COc1ccc(CNc2ccnc(-c3ccccc3C(F)(F)F)n2)c(OC)c1`, the Potency in assay [1] is > 11.4 µM (inactive); in assay [3], 15.8 µM (active); in [6], > 46 µM (inactive); in [7], > 46 µM (inactive); in [10] it was 3.16 µM (active); in assay [15], 11.2 µM (active). Further, the activity change, negative = inhibition in assay [2] was -17.1% (inactive); in [4], -5.1% (inactive); in assay [14], 6.23% (inactive). In addition, the activity, negative = inhibition in assay [5] is 1.22% (inactive). The call in [8], in assay [12] and in assay [13] was inactive. Moreover, the Potency result in assay [9], in assay [11] and in assay [16] was “inactive” in each case. The max response is 3.1% in assay [14] (setting [18]) and 8.88% in [14] (setting [19]).

As for `Cc1noc(C)c1-c1cc(NC2CC2)ncn1`, the Potency was > 11.4 µM (inactive) in assay [1], 0.316 µM (active) in assay [3], > 46 µM (inactive) in assay [6] and > 46 µM (inactive) in [7]. The activity change, negative = inhibition in [2] is -3.03% (inactive); in [4] it was 3.57% (inactive); in [14] it was 11% (inactive). The activity, negative = inhibition in [5] was 5.59% (inactive). Besides, the call in [8], in assay [12] and in [13] was inactive. For the same compound, the Potency entry in [9], in assay [11], in [15] and in [16] was “inactive” in each case. For the same compound, the results for the max response in [14] (setting [18]) and in [14] (setting [19]) were 17% and 27.1%, respectively.

For the compound `COc1ccccc1-c1cc(NCc2cccnc2)ncn1`, the Potency in assay [1] was > 11.4 µM (inactive); in [3], 0.316 µM (active); in [6] it was > 46 µM (inactive); in assay [7], > 46 µM (inactive); in assay [10] it was 5.01 µM (active). In addition, the activity change, negative = inhibition in [2] was -6.59% (inactive); in assay [4], -4.97% (inactive); in assay [14], 4.96% (inactive). Further, in assay [5], the activity, negative = inhibition was 0.807% (inactive). Further, the compound was called inactive in [8], in assay [12] and in [13]. Moreover, the Potency result in assay [11], in assay [15] and in assay [16] was “inactive” in each case. The max response was determined as 9.53% in [14] (setting [18]) and 19.3% in [14] (setting [19]).

In the case of `Cc1noc(C)c1-c1cc(Nc2ccc(F)cc2)ncn1`, the Potency in [1] is > 11.4 µM (inactive); in assay [3], 0.501 µM (active); in [6], > 46 µM (inactive); in [7], > 46 µM (inactive). In addition, the activity change, negative = inhibition in assay [2] is -7.8% (inactive); in [4], -15.1% (inactive); in assay [14] it was 8.49% (inactive). Also, the activity, negative = inhibition in assay [5] was 3.16% (inactive). Also, the compound was called inactive in [8], in assay [12] and in [13]. The Potency entry in [9], in assay [11], in assay [15] and in [16] was “inactive” each time. Besides, the max response in assay [14] (setting [18]) was found to be 3.61%; in assay [14] (setting [19]) it was 10.9%.

Turning to `COc1ccccc1CNc1ncncc1-c1cccc(C#N)c1`, the Potency in assay [1] is > 11.4 µM (inactive); in assay [3], 10 µM (active); in assay [6], > 46 µM (inactive); in assay [7] it was > 46 µM (inactive); in assay [17], 3.16 µM (active). Further, the activity change, negative = inhibition in assay [2] is -6.51% (inactive); in [4], -5.86% (inactive); in assay [14], 6.39% (inactive). The activity, negative = inhibition in assay [5] was -0.225% (inactive). The compound was called inactive in assay [8], in assay [12] and in assay [13]. For the same compound, the Potency result in assay [9], in [11], in [15] and in [16] was “inactive” throughout. Besides, the figures for the max response in [14] (setting [18]) and in assay [14] (setting [19]) were -8.3% and 8.29%, respectively.

The values are drawn from PubChem BioAssay (NCATS).
